About 120 (0.035%) of roughly 340,000 compounds were called active.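 Rule for the calls: active = mean replicate inhibition at least 50% and at least half of replicates individually reaching 50%; inconclusive = only one of the two criteria met; inactive = neither criterion met.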 The entries come from a sample that favours actives as a whole.
experiment: blockers of twin-arginine translocation in E. coli – MC4100, TorA-mCherry reporter, fluorescence, single point, primary screen (AID 488895);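 note: exported cargo escapes ClpAP degradation while cytoplasmic cargo is degraded and loses fluorescence; 0% = median of neutral control wells and 100% = median of NaSCN control wells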; details: E. coli MC4100 TorA-mCherry Tat export, at 10 µM, stronger effect = higher value

inhibition, active:
CCn1cc(C(=O)NCCO)c(=O)c2cc(F)c(N3CCN(C)CC3)cc21 81.4%
CN(C)[C@@H]1C(=O)C(C(N)=O)=C(O)[C@@]2(O)C(=O)C3=C(O)c4c(O)ccc(Cl)c4[C@@H](O)[C@H]3C[C@@H]12 151%

inhibition, inactive:
CC(CCN1CCN=C1N(C)C)c1ccccc1 (centres undefined) 1.28%
CC(N)C12CC3CC(CC(O)(C3)C1)C2 (centres undefined) -2.5%
O=C(COC(=O)c1ccc(N2CCCC2=O)cc1)c1ccc(OC(F)F)cc1 6.18%
COc1ccc(C(=O)NCc2ccccc2C)cc1S(=O)(=O)NC1CCCC1 -5.16%
Cc1ccc(C(=O)NC2CCCC(C)C2C)cc1S(=O)(=O)N1CCCCC1 (centres undefined) -3.8%
COc1ccc(Cl)cc1NC(=O)CN(C)C(=O)c1ccc2n[nH]nc2c1 -3.85%
CCc1c(O)cc2n(c1=O)-c1ccccc1C2(C)C -2.57%
COCCCNC(=O)C1CC(=O)N(CCc2ccc(F)cc2)C1 (centres undefined) 3.6%
CCCCCCCCCCCCC(NC(C)=O)(C(=O)OCC)C(=O)OCC 7.11%
CCOC(=O)N1CCC(N2Cc3cccc(C(=O)Nc4c(C)cccc4CC)c3C2=O)CC1 14.7%
COCCNc1nc(N)c([N+](=O)[O-])c(NCCO)n1 -3.96%
CC(=O)N1CCSc2ccc(S(=O)(=O)N3CCC(C)CC3)cc21 2.03%
CNC(=O)c1nnc(Cc2ccc(Cl)cc2)o1 -1.7%
CCOC(=O)c1sc2nc(C)nc(SCC(N)=O)c2c1C -4.58%
COc1ccc(CNC(=O)C(NS(=O)(=O)c2cccc3nsnc23)C(C)C)cc1 (centres undefined) -12.3%
CCN(CCn1cccn1)Cc1nc(-c2ccc(C(=O)OC)cc2)no1 0.0185%
CC1(C)CC(=O)C(N=Nc2c(F)cccc2F)=C(O)C1 -8.43%
COc1ccccc1N1CCN(C(=O)C2Cc3ccccc3CN2C(=O)c2ccco2)CC1 (centres undefined) -8.37%
O=C(NCCCN1CCN(c2ccc(F)cc2)CC1)Nc1ccc([N+](=O)[O-])cc1 10.8%
CCc1ccccc1N1C(=O)C2C3CC(=O)C(c4ccccc43)C2C1=O (centres undefined) -1.63%
CC(C)CN(CC(C)C)C(=O)CN1c2cccc3cccc(c23)S1(=O)=O 0.144%
O=S(=O)(c1ccc(F)cc1)n1ccc(-c2cnc(-c3ccccc3)s2)n1 1.96%
O=C1C=C(c2cccc(Br)c2)C[C@@H](c2ccc(F)cc2)C1 18.1%
COc1ccc(N2CC(C(=O)NCCN3C(=O)S/C(=C\c4cccnc4)C3=O)CC2=O)c(OC)c1 (centres undefined) -1.64%
CC1(C)CC(=O)C(CC(=O)N2CCC(Cc3ccccc3)CC2)C(=O)C1 3.6%
Cn1c(SCC(=O)N2CCCC2)nnc1-c1ccc2c(c1)OCO2 -0.749%
O=C1OCC2=C1C(c1ccc(Cl)cc1)c1cc3c(cc1O2)OCO3 (centres undefined) 2.92%
Cc1noc(C)c1CCC(=O)O 1.5%
CCOc1ccc(CCNC(=O)C2CCN(c3ccc(N4CCOCC4)nn3)CC2)cc1OCC -3.82%
COc1cc(NS(=O)(=O)c2ccc(NC(=O)c3ccc([N+](=O)[O-])cc3)cc2)ncn1 -6.48%
COC(=O)c1c(C)oc(C)c1S(=O)(=O)Nc1ccc(C(C)C)cc1 8.29%
COc1ccc2c3c1O[C@H]1C[C@@H](O)C=C[C@@]31CCN(C)C2 -6.89%
COCCCn1c(SCc2cccc(OC)c2)nc2cc(OC)c(OC)cc2c1=N 8.62%
COCCCC1CCN(C(=O)C2CCC(=O)N(C3CCCCCC3)C2)CC1 (centres undefined) 1.02%
O=C(/C=N/O)Nc1ccccc1 1.32%
COC(=O)c1cc2n(n1)CCCNC2=O -2.39%
Cc1ccc(NC(=S)NC(NC(=O)Cc2cccc3ccccc23)C(Cl)(Cl)Cl)cc1 (centres undefined) -13%
CS(=O)(=O)N(CC(=O)N1CCOCC1)c1ccc2c3c(cccc13)CC2 2.34%
COc1cc2c(cc1OC)C(c1ccccc1Br)NC(=O)C2 (centres undefined) 4.97%
COc1cccc(CCNC(=O)COc2cccc3c2OC(C)(C)C3)c1 -3.07%
Cc1cccc(NS(=O)(=O)c2cc(Cl)ccc2Cl)n1 1.57%
CCCCCCn1cc(C(=O)O)c(=O)c2cc(F)c(N3CCCCC3)cc21 4.11%
COCC(=O)N1CCc2ccc(NC(=O)c3ccccc3Cl)cc2C1 -8.59%
O=S1(=O)CCO[C@H]2Cc3ccccc3[C@H]2N1Cc1ccccc1 -48.1%
O=C(Nc1nnc(C2=COCCO2)o1)c1ccc([N+](=O)[O-])s1 -7.65%
COC(CCN(C)C)(c1ccccc1)c1ccccc1 -2.82%
O=C(NC(=S)NC1CCSC1=O)c1ccccc1F (centres undefined) -9.37%
N#Cc1nc(N)nc(N(c2ccccc2)c2ccccc2)n1 -1.07%
Nc1nc(Sc2ncccc2[N+](=O)[O-])n[nH]1 -8.21%
COC(=O)c1c(C(=O)OC)c(-c2cccc(C)c2)n2c1CS(=O)C2 (centres undefined) 4.25%
O=C(Cc1ccccc1F)NC1CCSc2ccccc21 (centres undefined) -4.99%
COC(=O)/C=C(\Oc1ccccc1)C1(O)CCCCC1 -5.03%
O=C(c1cc2ccccc2s1)N1CCN(c2ccccn2)CC1 -5.47%
CC1Sc2ccc(C(=O)NCc3ccccc3Cl)cc2NC1=O (centres undefined) -5.09%
CCC(C)Sc1nc(C)nc2c1c(=O)n(C)c(=O)n2C (centres undefined) -2.92%
Cc1cc(S(=O)(=O)NCc2ccccn2)c(Cl)cc1Cl -16.8%
O=C(CCc1[nH]c2ccccc2c1Sc1ccccc1)N(CCO)CCO -4.7%
CCn1ccnc1CN1CCCC(C(=O)c2ccc3c4c(cccc24)CC3)C1 (centres undefined) -0.858%
Cn1c(=O)c(C(=O)Nc2ncccn2)c(O)c2ccccc21 -0.24%
CC1C(=O)Nc2ccc(S(=O)(=O)N3CCN(c4ccccc4F)CC3)cc2NC1=O (centres undefined) 2.39%
CCCOc1ccc2c3c(c(=O)oc2c1OCCC)CCC3 14.7%
CCCn1c(SCC(=O)c2ccc3c(c2)OCCO3)nnc1C(C)C 1.9%
Cc1ccc(SCC(=O)c2cc(C)c(OC(=S)N(C)C)c(C)c2)cc1 5.72%
C=CCn1c(SCC(=O)Nc2ccc(NC(C)=O)cc2)nc2sc(C)c(C)c2c1=O -0.334%
CCOC(=O)N1CCN(C(=O)c2ccccc2N(Cc2ccccc2)S(=O)(=O)c2ccc(OC)cc2)CC1 -2.32%
CC1CN(C(=S)Nc2ccccc2F)CC(C)O1 (centres undefined) 6.69%
CCSc1sc(CC)cc1C=O -5.06%
CC(C)C(=O)Nc1ccc2c(c1)oc1ccccc12 -2.62%
C=CCCC(=O)N1C[C@H]2CON(C)[C@H]2C[C@H]1c1cccc(Nc2ccccc2)c1 1.87%
COc1ccc(-c2nonc2NC(=O)c2oc3ccc(F)cc3c2C)cc1OC -6.3%
CCC(C)NC(=O)C1c2ccccc2C(=O)N1Cc1ccccc1 (centres undefined) -2.59%
COc1ccc(C(=O)N/N=C(\C)CC(=O)Nc2ccc(Cl)cn2)cc1 -26.7%
CN(CC1CCCO1)S(=O)(=O)c1ccc(C(=O)Nc2ccc([N+](=O)[O-])cc2)cc1 (centres undefined) -6.82%
COc1ccc(C2NCCCC2c2ccccc2)cc1 (centres undefined) 0.669%
C=CCSC(CC)(CC)C(N)=O -4.28%
CCN(CC)c1ccc(C(=O)c2cnc(/N=C/N(C)C)s2)cc1 12.9%
CC1(C)C(=O)CCC2(C)C1=CCC1C2C(=O)CC2(C)C1CCC2(O)C(=O)CO (centres undefined) -1.57%
Cc1c(C)c2cc3c4c(oc3c(C)c2oc1=O)CCCC4 -3.36%
CC(C)[C@H](NC(=O)N1CCn2c1nc1ccccc12)C(=O)NC1CC1 3.55%
CN(C(=O)CN(CCO)CC(=O)N(C)C(C)(C)Cc1ccccc1)C(C)(C)Cc1ccccc1 19.2%
O=C(NC(C(=O)NCCN1CCOCC1)C12CC3CC(CC(C3)C1)C2)C1CCCCC1 (centres undefined) 6.49%
O=C(/C=C/Nc1ccc(S(=O)(=O)Nc2cnc3ccccc3n2)cc1)c1cccnc1 -0.716%
COc1cc(OC)cc(C(=O)NC2CCN(C(=O)N3c4ccccc4Sc4ccccc43)CC2)c1 9.12%
CCc1nnc(NS(=O)(=O)c2ccc(NC(=S)NC(=O)/C=C/c3cccs3)cc2)s1 3.92%
CC(C)(C)c1ccc(/C=C/C(=O)NC2CCS(=O)(=O)C2)cc1 (centres undefined) 0.013%
COCCCNC(=O)CCc1nc2cccnc2n1Cc1ccc(OC)cc1 5.25%
COCCN1C(=O)C(=O)/C(=C(/O)c2ccc(S(=O)(=O)N3CCCCC3)cc2)C1c1ccc(OC)c(OC)c1 (centres undefined) -4.83%

Reference: PubChem BioAssay AID488895 (Broad Institute, 2010)
